# Screening data as filed in PubChem.
# HP1b binding inh: HTS for Inhibitors of HP1-beta Chromodomain Interactions with Methylated Histone Tails; Chromobox protein homolog 1 (Homo sapiens), P83916; AlphaScreen HP1-beta / biotin-H3K9me3 peptide binding; Potency, µM (doses to about 114 µM), inactives show top-dose activity change, negative = inhibition, hits mostly inhibitors; actives 0.56% (n = 390,000); also: nearly all actives have a fitted effect of over 70% in size
#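 AlphaScreen: HP1-beta (50 nM) preformed 30 min with biotin-H3(1-18)K9me3 peptide (50 nM) in PBS pH 7.4, 0.01% Tween-20. Compound added for 30 min at RT, then streptavidin donor/nickel chelate acceptor beads (10 ug/mL) for 30 min.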
# JMJD2A Tudor: qHTS Assay for Inhibitors of JMJD2A-Tudor Domain | AlphaScreen JMJD2A-Tudor / H3K4me3 peptide binding | Potency, µM (series often up to 114 µM), inactives show top-dose activity change, negative = inhibition, actives largely listed as inhibitors | Lysine-specific demethylase 4A (Homo sapiens), O75164 | actives 4.4% (n = 390,000); also: % is scaled to controls: 0 for no effect and ±100 for the full control effect; nearly all actives have a fitted effect of over 50% in size
# GLS inh: qHTS for Inhibitors of Glutaminase (GLS). Glutaminase kidney isoform, mitochondrial (Homo sapiens), O94925. GLS enzymatic activity, qHTS titration. Potency, µM (doses to about 45.5 µM), for the others: top-dose activity change, negative = inhibition, hits mostly inhibitors. actives 0.21% (n = 410,000); also: % is scaled to controls: 0 for no effect and ±100 for the full control effect
#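 Coupled fluorescence readout: glutamate oxidase/HRP/Amplex Red detect glutamate formed by hKGA from L-glutamine (1 mM solution added). Buffer 45 mM KH2PO4 pH 8.2, 0.02% Tween-20; reads at t0 and 30 min RT.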
# G9a block: qHTS Assay for Inhibitors of Histone Lysine Methyltransferase G9a; G9a H3K9 monomethylation, AlphaScreen, 2 h; Histone-lysine N-methyltransferase EHMT2 (Homo sapiens), Q96KQ7; Potency, µM (highest dose often 102 µM), for the others: at the highest dose activity, negative = inhibition, actives largely listed as inhibitors; actives 8.8% (n = 350,000); AID 504332, 2011; also: % is scaled to controls: 0 for no effect and ±100 for the full control effect; nearly all actives have a fitted effect of over 75% in size
#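 Quantitative HTS format: methyltransferase activity on a biotin-tagged H3K9 peptide is measured by AlphaScreen, using a rabbit anti-monomethyl-H3K9 antibody with streptavidin donor and anti-IgG acceptor beads. Final levels are 20 nM enzyme, 500 nM peptide, 20 uM SAM; 2 h RT.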
# L3MBTL1 inh: qHTS Assay for the Inhibitors of L3MBTL1; AlphaScreen L3MBTL1–H3K9me1 peptide binding; Potency, µM (top dose mostly 57.1 µM), for inactives: at the highest dose activity, negative = inhibition, most hits filed as inhibitors; actives 0.66% (n = 230,000); AID 485360, 2010; also: % is scaled to controls: 0 for no effect and ±100 for the full control effect; nearly all actives have a fitted effect of over 60% in size
#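 L3MBTL1 (50 nM) pre-complexed 30 min with biotinylated H3(1-15)K9me1 peptide (75 nM), then compounds added for 30 min at room temperature; AlphaScreen streptavidin donor/nickel chelate acceptor beads (10 ug/mL final) read after 30 min dark incubation.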
# BAZ2B inh: qHTS Assay for Inhibitors of BAZ2B; Bromodomain adjacent to zinc finger domain protein 2B (Homo sapiens), Q9UIF8; AlphaScreen BAZ2B-H3K14Ac peptide displacement; Potency, µM (top dose mostly 114 µM), for inactives: top-dose activity change, negative = inhibition, usual class: inhibitors; actives 4.4% (n = 360,000); AID 504333, 2011; also: % is scaled to controls: 0 for no effect and ±100 for the full control effect; nearly all actives have a fitted effect of over 60% in size
#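 AlphaScreen luminescence quantifies BAZ2B engagement of H3K14Ac peptide; the protein and biotinylated peptide are both at 50 nM final, buffer PBS pH 7.4 with 0.01% Tween-20, all steps at room temperature.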
# An asterisk follows results filed as active; ? = inconclusive; · = no result shown; [ ] = remark or other dose. Compounds with a hit are over-represented: about 10% of the library has one in this group of screens. Calls follow the shape of the dose curve; as a rule, active = well fitted curve in the direction sought with a large enough effect; inconclusive = small, poorly fitted or top-dose-only effect, or another doubt; inactive = no such curve, though single readings can be large; an effect the other way counts as inactive or inconclusive. Potency is read from the fitted curve at half-maximal effect.
SMILES,HP1b binding inh,JMJD2A Tudor,GLS inh,G9a block,L3MBTL1 inh,BAZ2B inh
CCOc1ccc2nc(NC(=O)C34CC5CC(CC(NC(C)=O)(C5)C3)C4)sc2c1,-3.5%,-30.6%,0.0%,15.8µM*,·,-14.2%
OCC[C@@H]1C[C@@H](O)[C@H](O)[C@@]2(Cc3ccccc3O2)O1,50.0%,-12.9%,-5.2%,15.8µM*,3.5%,-30.7%
CCN(CC)CCN1C(=O)C(O)=C(C(=O)c2cccs2)C1c1ccccn1 (stereo unspecified),21.1%,?,11.2%,31.6µM*,·,50.1µM*
CCOc1ccc(N(CC)S(=O)(=O)N2CCCC(C(=O)Nc3ccc(NC(C)=O)cc3)C2)cc1 (stereo unspecified),38.8%,-15.0%,-12.1%,-3.5%[59 µM],·,-15.0%
O=C(c1ccco1)N(Cc1ccc([N+](=O)[O-])cc1)c1ccc(Br)cc1,-20.2%,-33.1%[57.1 µM],4.1%,24.8%[0.501 µM],-8.8%,?
Cc1ccc(NC(=O)c2c(C)oc3ccc(O)c(CN4CCCCCC4)c23)cc1,-25.9%,-29.5%,0.9%,-26.0%[59 µM],·,-21.9%
C=CCc1c(C)[nH]c2c(OC)cccc2c1=S,2.1%,?,-16.6%,3.98µM*,-5.0%,-33.8%
CCNC(=S)NS(=O)(=O)c1ccccc1,-31.1%,39.8µM*,5.4%,28.2µM*,-3.5%,?
O=C(N/N=C/C=C\c1ccccc1[N+](=O)[O-])c1cc(-c2ccccc2)nc2ccccc12,17.3%,-33.2%,3.9%,0.2%[59 µM],-16.0%,-31.3%
O=C(COC(=O)c1ccc(O)cc1)Nc1ncc(Cl)cc1Cl,27.1%,-7.5%,-1.0%,?,?,79.4µM*
COc1ccc(N=c2oc3c(OC)cccc3cc2C(=O)NCc2ccco2)cc1OC,10.0%,-29.6%,-2.0%,?,·,7.5%
Cc1ccc(CNC(=O)CN2N=C(c3ccccc3)CCC2=O)cc1,21.6%,-7.6%,3.6%,4.9%[59 µM],·,0.8%
CCOc1ccc(C(C)NC(=S)NCc2ccc(F)cc2)cc1 (stereo unspecified),40.5%,-4.5%,4.4%,·,·,-27.7%
CC(=O)c1cccc(NC(=O)c2cnn(-c3cccc(C)c3)c2-n2cccc2)c1,49.1%,-3.2%,-3.9%,-0.3%[59 µM],·,-1.7%
COc1cccc(CNC(=O)Cn2c(=O)n3nc(-c4cccc(C)c4)nc3c3ccccc32)c1,19.8%,-3.9%,-4.2%,6.0%[59 µM],·,-0.9%
Cc1ccc2c(c1)NC(=O)C(CC(=O)NCCCN1CCc3ccccc3C1)O2 (stereo unspecified),15.1%,-35.9%,6.8%,50.1µM*,·,-3.8%
C[C@@H]1c2cccc(O)c2C(O)=C2C(=O)[C@@]3(O)C(O)=C(C(N)=O)C(=O)[C@@H](N(C)C)[C@@H]3[C@@H](O)[C@@H]21,·,·,-8.2%,-44.2%[12.7 µM],·,·
COc1cc(-c2nc3ccc(C)cn3c2Nc2ccc3c(c2)OCCO3)ccc1O,50.1µM*,?,12.6µM*,22.4µM*,?,14.1µM*
Cc1cc(C)n(CCc2nc3c4ccccc4nc(N4CCN(c5ccccc5)CC4)n3n2)n1,1.5%,-30.5%,-14.6%,9.2%[59 µM],·,-0.8%
O=C(CCn1c(=O)c2cccn2c2ccc(F)cc21)NCCc1ccccc1Cl,36.8%,-2.6%,-1.1%,-0.3%[59 µM],·,1.5%
COc1ccc(/C=C2\SC(=S)N(C(C)C(=O)NC3C=CS(=O)(=O)C3)C2=O)cc1 (stereo unspecified),-15.2%,?,8.1%,·,·,?
CC(C)(C)NC(=O)Nc1ccc(F)c(Cl)c1,40.3%,9.1%,-7.4%,5.9%[59 µM],4.4%,-4.3%
CCC(=NCc1ccc(Cl)c(Cl)c1)c1nc(-c2ccco2)oc1O,?,?,2.1%,44.7µM*,-28.4%,12.6µM*
COc1cccc(/C=N/Nc2ncnc3scc(-c4ccccc4)c23)c1O,-1.0%,44.7µM*,13.4%,?,31.6µM*,12.6µM*
CCC1CN(C(=O)C2CCN(S(=O)(=O)c3c(C)noc3/C=C/c3ccccc3F)CC2)c2cc(Cl)ccc2O1 (stereo unspecified),22.1%[57 µM],-10.2%,2.9%,-3.2%[59 µM],·,1.7%
SMILES,HP1b binding inh,JMJD2A Tudor,GLS inh,G9a block,L3MBTL1 inh,BAZ2B inh
COc1cc2c(cc1OC)C(c1ccccc1)N(C(=O)c1ccco1)CC2 (stereo unspecified),8.8%,-28.9%,-2.1%,?,·,-36.5%
COc1ccc(S(=O)(=O)N2CCC(c3cc(-c4cccc5ccccc45)n[nH]3)CC2)cc1,22.6%,-25.7%,-6.7%,·,-6.2%,-5.6%
CCn1c(C(=O)NCc2ccc(C)cc2)cc2sc(Cl)cc21,55.6%,5.1%,5.8%,18.8%[59 µM],·,9.5%
CC1C=CCC2C(=O)N(c3ccc(Cl)cc3O)C(=O)C12 (stereo unspecified),?,15.8µM*,?,9.0%[59 µM],1.4%,8.1%
CCOc1ccc(NCCC(O)c2ccc(F)cc2)cc1 (stereo unspecified),?,?,?,-33.5%[2.33 µM],·,50.1µM*
Cc1cc(C)c(NC(=O)/C=C\C(=O)O)c(Cl)c1,41.9%,-17.9%,4.0%,?,4.3%,2.1%
CCCc1c(C)c2ccc(O)c(CN3CCN(c4ccc(F)cc4)CC3)c2oc1=O,40.1%,5.3%,61.5%,?,·,3.9%
CCOc1ccc(-c2nc(CN(Cc3ccccc3)C[C@@H]3CCC(=O)N3)c(C)o2)cc1,6.6%,-24.8%,9.2%,44.7µM*,-8.3%,?
Cc1ccccc1NC(=O)CSc1nc2nccnc2c(=O)n1CCc1c[nH]c2ccccc12,57.9%,-10.2%,6.3%,-1.2%[59 µM],·,-4.8%
Cc1nn(CCC(=O)NNC(=S)Nc2ccc(Cl)cc2)c(C)c1[N+](=O)[O-],-6.7%,-18.7%,28.7%,10µM*,15.3%[11.4 µM],4.5%
Cc1ccc(C(=O)N[C@@H](Cc2ccccc2)C(=O)N2CCC3(CC2)NCCc2[nH]cnc23)cc1C,41.2%,24.1%,-1.6%,79.4µM*,·,-30.2%
O=C(NCCCN1CCCC1=O)c1ccc2c(=O)n(-c3ccc(F)cc3)c(=S)[nH]c2c1,·,·,·,31.6µM*,6.3%,-14.5%
Cc1ccc(C)c(-n2c(-c3csc(C)c3C)n[nH]c2=S)c1,15.0%,25.1µM*,-14.9%,?,-6.0%,-30.3%
CCn1c(=O)n(-c2ccc(F)c(Cl)c2)c(=O)c2sc3ccccc3c21,29.0%,-4.6%,11.6%,6.0%[59 µM],·,-11.2%
c1ccc2c(c1)CCN(c1nc3cc4c(cc3s1)OCO4)C2,-23.8%,-33.6%[57.1 µM],11.3%,3.16µM*,-8.4%[11.4 µM],?
S=C(NCc1ccco1)Nc1ccc(Cl)cn1,10.0%,-32.6%,-6.3%,8.91µM*,·,?
COc1ccc(Br)cc1CN1CCN(C(=O)c2ccc(OC)c(OC)c2)CC1,?,14.1µM*,-5.6%,15.8µM*,-9.2%,50.1µM*
